Measurements reported in article PMC4336329 (PLoS ONE, 2015).
Out of some 310,000 compounds screened, about 2,200 (0.71%) showed an effect of 50% or more. Effects have a minus sign here. This excerpt belongs to a sample that is enriched for strong results.

molecular target: human ether-à-go-go-related gene (hERG) potassium channel (human, UniProt Q12809); assay: primary screen, population patch clamp on CHO cells stably expressing hERG; higher = less effect of the substance
Sequence (Q12809 whole entry, looked up): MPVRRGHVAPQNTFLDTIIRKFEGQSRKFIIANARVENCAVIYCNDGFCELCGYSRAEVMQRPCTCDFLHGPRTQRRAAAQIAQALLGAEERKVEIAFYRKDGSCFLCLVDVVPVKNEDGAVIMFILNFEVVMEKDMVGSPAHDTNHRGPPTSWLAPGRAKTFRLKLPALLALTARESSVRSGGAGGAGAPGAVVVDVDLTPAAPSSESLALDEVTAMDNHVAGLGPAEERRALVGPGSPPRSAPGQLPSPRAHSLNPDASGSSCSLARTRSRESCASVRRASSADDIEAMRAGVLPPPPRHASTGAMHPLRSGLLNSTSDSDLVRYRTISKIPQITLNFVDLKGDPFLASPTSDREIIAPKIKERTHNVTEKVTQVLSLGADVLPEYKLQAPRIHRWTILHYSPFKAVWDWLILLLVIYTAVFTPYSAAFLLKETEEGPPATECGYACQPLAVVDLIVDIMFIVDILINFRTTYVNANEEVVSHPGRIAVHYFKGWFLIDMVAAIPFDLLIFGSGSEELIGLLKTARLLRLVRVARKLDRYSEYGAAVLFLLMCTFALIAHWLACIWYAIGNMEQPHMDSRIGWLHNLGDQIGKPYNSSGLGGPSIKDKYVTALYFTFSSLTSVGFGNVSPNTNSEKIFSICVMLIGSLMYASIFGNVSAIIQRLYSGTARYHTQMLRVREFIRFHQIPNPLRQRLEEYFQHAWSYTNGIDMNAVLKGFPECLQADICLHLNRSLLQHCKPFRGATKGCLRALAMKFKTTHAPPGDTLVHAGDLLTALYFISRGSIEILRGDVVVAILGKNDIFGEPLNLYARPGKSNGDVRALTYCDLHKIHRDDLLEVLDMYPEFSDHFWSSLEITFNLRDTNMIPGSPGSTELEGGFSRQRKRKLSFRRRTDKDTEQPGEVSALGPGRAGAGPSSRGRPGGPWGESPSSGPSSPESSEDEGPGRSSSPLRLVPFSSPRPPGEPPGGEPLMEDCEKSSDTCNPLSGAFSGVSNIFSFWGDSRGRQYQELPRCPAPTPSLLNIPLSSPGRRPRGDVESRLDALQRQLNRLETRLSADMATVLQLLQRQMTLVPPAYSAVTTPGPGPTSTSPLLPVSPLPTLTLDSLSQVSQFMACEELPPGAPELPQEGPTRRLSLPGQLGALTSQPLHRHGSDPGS

Compound | hERG current change (%, negative = inhibition) at 1uM
O=C(Nc1ccccc1)N(C1=NCCCCS1)c1cccc2ccccc12 | 5.62%
O=C(CCC(=O)N1CCOc2ccccc21)NCCCN1CCN(Cc2ccccc2)CC1 | -41.9%
Cc1sc2ncnc(NCC(C)(C)N3CCOCC3)c2c1C | -63.6%
N#Cc1cccc(Nc2c3c(nc4ccccc24)CCCC3)c1 | -60.5%
O=C(CC1SC(=Nc2ccccc2F)N(CCN2CCOCC2)C1=O)Nc1ccc(F)cc1F (stereo not drawn) | 1.58%
CSc1ccc(/C=N/NC(=O)CN2CCN(Cc3ccccc3)CC2)cc1 | -60%
CCOC(=O)C1(Cc2cccc(OC)c2)CCN(Cc2cccc(O)c2)CC1 | -9.46%
Cc1ccc(OCC(=O)Nc2cc(-c3nn4c(C)nnc4s3)ccc2C)cc1 | -2.75%
CCN1C(=O)C(CC(=O)Nc2ccc(Cl)cc2)N(NC(=O)c2ccncc2)C1=S (stereo not drawn) | 12.2%
Cc1ccc(OCC(O)Cn2c(=N)n(CCN3CCCCC3)c3ccccc32)cc1.Cl (stereo not drawn) | -30.1%
COc1cc(NC(=S)NC(=O)c2ccccc2F)ccc1NC(=O)c1ccco1 | 7.37%
CCc1ccccc1NC(=O)CN1CCN(C(=O)C2CCN(C(=O)/C=C/c3ccccc3)CC2)CC1 | -74.5%
O=C(Nc1ccccc1)N1CCCc2ccccc21 | -28.2%
O=C(Nc1cccc(F)c1)NC1CC2CCCC(C1)N2C1CC1 (stereo not drawn) | 4.85%
CC[C@]12CCCN3CCc4c(n(c5ccccc45)C(=O)C1)[C@@H]32 | -70.5%
CC1(C)CC(=O)CC2(C1)NCC(c1ccccc1Cl)c1c2[nH]c2ccccc12.Cl (stereo not drawn) | -3.21%
COc1cc(/C=N/Nc2nn3cnnc3c3ccccc23)ccc1O | 20.3%
COc1ccc(COc2ccc(S(=O)(=O)N3CCCC3)cc2C(N)=O)cc1F | 17.7%
C/C(N)=C(\C#N)C(=O)NCc1ccccn1 | 10.9%
COc1ccc(C)cc1NC(=O)COC(=O)C1CC1 | 6.74%
O=C(CN1CCOCC1)Nc1ncc(Br)cc1Br | 4.34%
O=C(Nc1ccc2oc(-c3ccccc3F)nc2c1)c1ccc2c(c1)OCCO2 | 3.14%

Compound | hERG current change (%, negative = inhibition) at 1uM
NC(=O)CSc1nc(-c2ccccc2)c(-c2ccccc2)o1 | 8.48%
Cc1c(=O)n(OCc2ccccc2)c2ccccc2[n+]1[O-] | 9.46%
COc1ccc(CCNC(=O)C2CCN(Cc3nc(-c4ccccc4C)oc3C)CC2)cc1OC | -59.9%
O=C(NCCN1CCN(C(=O)c2cccc(Br)c2)CC1)C(=O)NCc1ccccc1 | -11.2%
O=C(CCC(=O)N1CCOc2ccc(Cl)cc21)NCCCN1CCN(c2ccccc2F)CC1 | -22.2%
O=C(NCCO)/C(=C/c1ccc(Br)cc1)NC(=O)c1cccs1 | -8.3%
COc1ccc(C(=O)N2CCCN(C)CC2)cc1S(=O)(=O)N1CCCc2ccccc21 | 1.09%
Cc1ccc(-c2nc(N3CCN(C)CC3)c3ccccc3n2)cc1.Cl | 3.62%
Cc1nnc(SCc2ccc(C(=O)c3ccc(Cl)cc3)o2)n1-c1ccccc1 | -14.1%
COc1ccc(-n2cc(-c3ccc(OC(F)F)cc3)[n+]3c2CCCCC3)cc1.[Br-] | -52.9%
Cc1ccccc1CNC1CCCCC1.Cl | 2.15%
O=C(O)CN(Cc1ccco1)S(=O)(=O)c1ccc(F)cc1 | 11.9%
COc1ccc(CN(C)S(=O)(=O)c2nnc(NC(=O)c3cccc(F)c3)s2)cc1OC | 6.86%
CCOC(=O)C1(Cc2ccccc2)CCN(Cc2ccc3c(c2)OCCO3)CC1 | -0.488%
CCc1ccc(CN2CCC(Oc3ccc(C(=O)N4CCCC4)cc3)CC2)cc1 | -77.5%
O=c1oc2cc(Oc3ccc(C(F)(F)F)cc3[N+](=O)[O-])ccc2c2c1CCCC2 | 7.24%
OCC1(Cc2ccccc2)CCN(CCCC2CCCC2)CC1 | -79%
CCOc1ccccc1N1CCN(CC(O)COCc2cccs2)CC1 (stereo not drawn) | -1.54%
Oc1ccc(C[C@H]2CNCCN2CCc2cccc(F)c2)cc1 | 7.34%
Cc1cc(C[n+]2ccsc2N)c2ncccc2c1.[Br-] | -20.1%
COc1ccc(CCNC(=O)c2cccc3ccccc23)cc1OC | 22%
CCn1c(=N)n(CCOc2ccc(OC)cc2)c2ccccc21 | -25.5%

Compound | hERG current change (%, negative = inhibition) at 1uM
CCCCNCC(O)(c1ccc(Cl)cc1)c1ccc(Cl)cc1 | -5.39%
O=C1C=C(Nc2ccc(Cl)cc2)CC(c2ccco2)C1 (stereo not drawn) | 4.78%
COC(=O)C1=NN(N=O)C2(CC(=O)N(c3cc(C)cc(C)c3)C2=O)C1 (stereo not drawn) | 9.48%
CC(C)CN(C(=O)COC(=O)C12CC3CC(CC(O)(C3)C1)C2)C1CCS(=O)(=O)C1 (stereo not drawn) | 18.7%
CCOc1ccccc1NC(=O)CSc1nnc(-c2ccco2)o1 | 8.2%
COc1ccc(NC(=O)N2CCN(c3ccc([N+](=O)[O-])cc3)CC2)cc1 | -14.2%
CCc1cc(C(c2ccc(F)cc2)N2CCOCC2)c(NC(=O)c2ccccc2)s1 (stereo not drawn) | 11.2%
O=C(CCN1CCN(CC(=O)Nc2ccccc2Cl)CC1)Nc1ccccc1F | -54%
Cc1cc(C)c(S(=O)(=O)N2CCOC2CNC(=O)C(=O)NCCCN2CCCC2=O)c(C)c1 (stereo not drawn) | 7.05%
Cc1ccc(NC(=O)C(c2ccc(Cl)cc2)N2CCOCC2)cc1 (stereo not drawn) | 16.1%
COc1cccc(CN2CCCC(C(=O)c3ccc4c(c3)OCO4)C2)c1O (stereo not drawn) | -44.6%
COc1cc2oc3ccccc3c2cc1N(CC(=O)N(C)C)S(=O)(=O)c1ccccc1 | 0.641%
NC(=O)C1CCN(CC(=O)Nc2cc(S(=O)(=O)N3CCOCC3)ccc2N2CCCC2)CC1 | -1.18%
CCCn1nnnc1NCc1ccc(N2CCCC2)cc1 | -1.22%
CS(=O)(=O)NNC(=O)CN1C(=O)C2C3C=CC(C3)C2C1=O (stereo not drawn) | 22.9%
O=S(=O)(Nc1cc(F)ccc1F)c1cccc2nonc12 | -61%
CN1C(CC(O)c2ccccc2)CCCC1CC(O)c1ccccc1.Cl (stereo not drawn) | -46.3%
Cc1cc(C)cc(C(=O)NCC(=O)OCC(=O)N2c3ccccc3NC(=O)C2(C)C)c1 | 4.41%
Cc1ccc(C2(C)NC(=O)N(CC(=O)Nc3cc(S(=O)(=O)N4CCOCC4)ccc3C)C2=O)cc1 (stereo not drawn) | -9.42%
Cc1ccc(C(=O)N2CCN(c3ccc([N+](=O)[O-])cc3-n3cccc3)CC2)cc1 | -16.4%
O=C(NC(CC(=O)N1CCN(c2ccccc2)CC1)c1ccccc1)c1ccccc1Cl (stereo not drawn) | -19.6%
O=C(CCN1CCN(C/C=C/c2ccccc2)CC1)Nc1ccccc1 | -79%

Compound | hERG current change (%, negative = inhibition) at 1uM
NC(=O)c1c(NC(=O)Cn2cc([N+](=O)[O-])cn2)sc2c1CCCC2 | 2.68%
COc1cccc(NC(=O)CN2CCN(S(=O)(=O)c3ccc(F)cc3)CC2)c1 | 4.16%
COc1ccc(CNC(=O)C2(CC3CC(c4ccccc4)=NO3)CCN(C(=O)C3(C)CC3)CC2)cc1 (stereo not drawn) | -37.1%
CCS(=O)(=O)N1CCN(S(=O)(=O)c2ccc3ccccc3c2)CC1 | 13%
S=c1[nH]nc(-c2ccncc2)n1/N=C/c1cccc(Cl)c1 | 8.7%
CC(=O)c1cccc(CN2CCC(n3nccc3NC(=O)c3ccc4c(c3)OCO4)CC2)c1 | 6.25%
CCC(C)NC(=O)C(=O)NCc1ccncc1 (stereo not drawn) | 10.8%
O=C(NCC1(O)CCCCC1)C1CCC(=O)N(Cc2ccccc2F)C1 (stereo not drawn) | 15.8%
Nc1nc(SCC(=O)c2ccc([N+](=O)[O-])cc2)n[nH]1 | 1.72%
COc1ccc(CN2CCC(CO)(Cc3ccccc3)CC2)cc1Cn1cccn1 | -55.9%
Cc1c(C(=O)N2CCN(CCc3ccccn3)CC2)oc2ccc(F)cc12 | -61.3%
O=C(Nc1ccc(C(=O)O)cc1)/C(=C\c1ccc2c(c1)OCO2)NC(=O)c1ccco1 | 19.4%
Cc1oc(-c2cccc(Cl)c2)nc1CN1CCC(C(=O)NCc2ccco2)CC1 | -70.4%
COc1ccccc1NC(=O)CN1CCN(CC(=O)Nc2ccc(F)cc2)CC1 | -87.4%
CC(=O)c1ccc(-n2c(-c3cc(-c4ccsc4)n[nH]3)n[nH]c2=S)cc1 | 7.9%
COc1ccc(C(=O)OCCc2sc[n+](CC(=O)c3ccccc3)c2C)cc1.[Br-] | 9.69%
CCC(C)(C)C1CCc2[nH]nc(C(=O)O)c2C1 (stereo not drawn) | 11.9%
O=C(NCc1ccc(Cl)cc1Cl)C(=O)N1CCCCC1 | 7%
CN(CC(=O)NCc1ccccc1)Cc1ccc(Cl)cc1 | 2.36%
CCn1c(SCC(=O)c2ccc3c(c2)OCCO3)nnc1C(C)C | 7.74%
O=C(NCc1ccc2c(c1)OCO2)c1ccc(S(=O)(=O)C(F)F)cc1 | -0.408%
